Reference: the supplement of paper PMC10338343
± gives the standard deviation.

Test system: MILI (PIWIL2) piRISC loaded with piRNA #1 (26 nt)
Assay: pre-steady-state target cleavage rate (min^-1); guide: piRNA #1 5'p-UGAGGUAGUAGGUUGUAUAGUAUCCA; higher = faster piRNA-guided slicing of the target
Settings: auxiliary factor: 500 nM mouse GTSF1
Outline: (§1)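 Cleave-'n-Seq: a transcribed, DNA-blocked target RNA library (0.1 nM) was mixed with 1 nM active affinity-purified piRISC carrying one synthetic guide, with or without 500 nM GTSF1 partner protein, in HEPES–potassium acetate buffer at 33 °C for 0–8 or 0–960 min. Uncleaved targets were sequenced and normalised to depth and to weakly complementary targets. Three trials were pooled, and k3 was capped at 0.0001 min^-1. The pre-steady-state cleavage rate came from a burst-and-steady-state fit.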

First: GGAGACGAUACUAUACAACCUUCUACCUCA
Second: GGAGACCUUACUAGUACAACCUACUACCUCA
The “pre-steady-state target cleavage rate” value of the first is lower: 0.0098 ± 0.0026 for the first, 0.0945 ± 0.0095 for the second.

GGAGACGAUACUAUACAACGCUACUACCUCA and GGAGUGGAUACUAUACAAGCAACUACCUCA are within error of each other in “pre-steady-state target cleavage rate” value: 0.00688 ± 0.0028 for the first, 0.00874 ± 0.0017 for the second.

Test system: EfPiwi piRISC loaded with piRNA #1 (26 nt)
Assay: pre-steady-state target cleavage rate (min^-1); auxiliary factor: 500 nM Ephydatia muelleri Gtsf1; guide: piRNA #1 5'p-UGAGGUAGUAGGUUGUAUAGUAUCCA; MIWI and MILI are mouse PIWI proteins and EfPiwi is from a freshwater sponge; tags in brackets are library labels; higher = faster piRNA-guided slicing of the target
Settings: not given
Outline: as §1

GGAGACCAUACUAUACUACCUACUUCCUCA and GGAGAGGAUACUAUACAACCUAGAUCCUCA are within error of each other in “pre-steady-state target cleavage rate” value: 0.00301 ± 0.0023 for the first, 0.00241 ± 0.0021 for the second.

GGAGUGGAUACUAUACAACCUUGAACCUCA and “GGAGAGGAUACUAUACAACCUACUAGGAGA [g6:g25:cont:t1A]” are within error of each other in “pre-steady-state target cleavage rate” value: 0.00462 ± 0.0029 for the first, 0.00363 ± 0.0023 for the second.

GGAGACGAUACUAUACUACCUACUUCCUCA and GGAGACCUAACUAUACAACCUACUACCUACA are within error of each other in “pre-steady-state target cleavage rate” value: 0.00224 ± 0.0016 for the first, 0.00795 ± 0.0042 for the second.

GGAGACGAUACUAUACAACCUUCUACCUCA and “GGAGACGAUACUAUACAACCUACUUGGAGA [g7:g24:cont:t1A]” are within error of each other in “pre-steady-state target cleavage rate” value: 0.00729 ± 0.0029 for the first, 0.00429 ± 0.0022 for the second.

GGAGACCAUACUAUACAACCAACUACCUCA and GGAGUGGAUACUAUACAAGCCUACUACCUCA are within error of each other in “pre-steady-state target cleavage rate” value: 0.00627 ± 0.0022 for the first, 0.0104 ± 0.0053 for the second.

“GGAGACGAUACUAUACAACCUACUAGGAGA [g6:g24:cont:t1A]” and GGAGACGAUACUAUACAACCUUCUUCCUCA are within error of each other in “pre-steady-state target cleavage rate” value: 0.00317 ± 0.0021 for the first, 0.0037 ± 0.0019 for the second.

GGAGUGGAUACUAUACACACCUACUACCUCA and GGAGACCUUACUAGUACAACCUACUACCUCA are within error of each other in “pre-steady-state target cleavage rate” value: 0.0105 ± 0.005 for the first, 0.00695 ± 0.0046 for the second.

GGAGUGGAUAGAAUACAACCUACUACCUCA and GGAGACCUUACUAUACAACGUACUACCUGA are within error of each other in “pre-steady-state target cleavage rate” value: 0.0062 ± 0.0044 for the first, 0.00475 ± 0.0042 for the second.

First: GGAGACCAUACUAUUCAAGCUACUACCUCA
Second: GGAGACCAAACUAUACAUCCUACUACCUCA
The “pre-steady-state target cleavage rate” value of the first is lower: 0.00339 ± 0.0032 for the first, 0.0348 ± 0.013 for the second.

With GGAGACGAUACUAUUCAACCUUCUACCUCA the “pre-steady-state target cleavage rate” value was 0.00443 ± 0.0025.
